In PubChem BioAssay:
Calls of active or inactive are those of the source.

Key:
Albumin (Bos taurus) = Albumin (Bos taurus) (UniProt P02769); assay: compounds binding labelled BSA control protein – biochemical, small-molecule microarray, Alexa647 label, 635/667 nm fluorescence, artefact control for SMM control protein annotation, profiling panel (AID 1118); conditions: BSA-A647 binding, fluorescence 635 nm, higher = more signal;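 further: score merges 667 nm emission intensity and signal-to-noise per printed compound spot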
[1] = probe aXIP binding to arrayed compounds – biochemical, NeuroSMM set, 635/667 nm fluorescence, primary screen (AID 1119); conditions: small-molecule microarray, higher = more signal, called active from +8 up or from −8 down;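 further: probe is the protein aXip251-270 applied at 1 µg/mL to compound-printed slides; binding of probe to printed compounds measured as 667 nm fluorescence plus signal to noise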
[2] = probe aNOTCH3 binding on compound microarray – biochemical, small-molecule microarray, 635/667 nm fluorescence, primary screen (AID 1120); conditions: higher = more signal;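 further: probe is a biotin-tagged antibody raised against NOTCH3 rather than NOTCH3 protein; score merges spot fluorescence near 667 nm with spot signal to noise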
[3] = probe aNOTCH2 binding on compound microarray – biochemical, small-molecule microarray, 635/667 nm fluorescence, primary screen (AID 1121); conditions: higher = more signal;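 further: score merges feature fluorescence read at 667 nm with its signal to noise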
[4] = target: Carbonic anhydrase 2 (Homo sapiens) (UniProt P00918); assay: compounds binding carbonic anhydrase 2 – biochemical, small-molecule microarray, Alexa647-labelled CAII, profiling panel (AID 1122); conditions: CAII-A647 binding fluorescence, higher = more signal
[5] = COS7 lysate on small-molecule microarray, probe aHis, 635 nm (AID 1123); conditions: COS7 cell lysate, fluorescence, higher = more signal;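 further: z-score combines 667nm fluorescence intensity with signal-to-noise per printed compound spot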
[6] = probe aLAP1 signal on lysate-treated microarray – cell lysate, small-molecule microarray, COS7 lysate, primary screen (AID 1124); conditions: probe aLAP1, fluorescence, higher = more signal;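 further: lysate comes from COS7 cells expressing LAP1 and is applied at 0.3 µg/mL; score merges spot fluorescence near 667 nm with signal-to-noise over triplicate slides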
Sam68 (KHDRBS1) = assay: compounds binding KHDRBS1 protein – biochemical, small-molecule microarray, 635 nm fluorescence, primary screen (AID 1125); conditions: higher = more signal;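 further: score merges 667 nm channel intensity with signal to noise over triplicate slides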
[7] = tested on: Chordin-like protein 2 (CHRDL2); assay: compounds binding chordin-like 2 – biochemical, small-molecule microarray, 635 nm fluorescence, primary screen (AID 1126); conditions: fluorescence 635 nm, higher = more signal;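 further: printed compound slides probed with Chrdl2 protein at 4 µg/mL for 1 h at 4 C; score merges 667 nm emission intensity with signal to noise over three replicate slides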
[8] = target: Concanavalin-A (Canavalia ensiformis) (UniProt P02866); assay: compounds binding concanavalin A lectin – biochemical, small-molecule microarray, Alexa647 label, 635 nm, artefact control for SMM control protein annotation, primary screen (AID 1127); conditions: ConA-A647 binding fluorescence, higher = more signal;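 further: z combines 667 nm emission intensity with signal-to-noise across three replicate slides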
Sequence of Concanavalin-A (Canavalia ensiformis) (P02866 whole entry, looked up): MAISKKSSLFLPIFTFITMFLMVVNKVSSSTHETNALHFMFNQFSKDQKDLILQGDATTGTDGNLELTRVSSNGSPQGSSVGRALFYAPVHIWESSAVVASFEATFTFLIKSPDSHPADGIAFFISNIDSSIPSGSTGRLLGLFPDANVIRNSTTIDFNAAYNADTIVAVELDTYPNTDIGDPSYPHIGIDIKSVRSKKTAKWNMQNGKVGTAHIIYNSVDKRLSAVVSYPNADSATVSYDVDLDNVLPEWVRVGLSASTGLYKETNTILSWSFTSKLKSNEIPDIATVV

Sequence of Albumin (Bos taurus) (P02769 whole entry, looked up): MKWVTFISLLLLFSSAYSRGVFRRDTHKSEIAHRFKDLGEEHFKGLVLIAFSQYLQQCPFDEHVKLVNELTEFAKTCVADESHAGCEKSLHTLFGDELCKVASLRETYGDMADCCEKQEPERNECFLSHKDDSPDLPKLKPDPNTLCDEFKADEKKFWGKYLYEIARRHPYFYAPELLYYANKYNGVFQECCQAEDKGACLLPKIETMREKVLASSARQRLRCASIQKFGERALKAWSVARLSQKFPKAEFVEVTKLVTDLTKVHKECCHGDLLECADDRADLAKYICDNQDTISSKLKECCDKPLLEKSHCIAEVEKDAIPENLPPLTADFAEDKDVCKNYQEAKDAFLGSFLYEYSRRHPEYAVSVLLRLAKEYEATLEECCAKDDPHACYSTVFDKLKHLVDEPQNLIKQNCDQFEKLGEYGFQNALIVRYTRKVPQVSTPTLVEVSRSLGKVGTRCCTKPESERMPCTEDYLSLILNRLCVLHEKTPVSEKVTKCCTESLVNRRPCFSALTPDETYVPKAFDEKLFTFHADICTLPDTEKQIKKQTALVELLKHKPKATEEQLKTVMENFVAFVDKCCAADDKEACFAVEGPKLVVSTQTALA

Structure (SMILES) | composite z-score (Albumin (Bos taurus)) | composite Z-score [1] | composite z-score [2] | composite z-score [3] | composite z-score [4] | composite z-score [5] | composite z-score [6] | composite z-score (Sam68 (KHDRBS1)) | composite z-score [7] | composite z-score [8]
C=C(C)C1CN([C@H](CO)c2ccccc2)C(=O)/C1=C\c1ccccc1 (stereo not given in full) | 0.252 | -0.137 (inactive) | -0.0647 | -0.0741 | 0.158 | -0.574 | 0.027 | 0.168 | 0.467 | 0.0006
CN1C(=O)C2C=CC(C(O)c3ccc([N+](=O)[O-])cc3)N(Nc3ccccc3)C2C1=O (stereo not given) | 1.06 | -1.05 (inactive) | 0.315 | -0.0305 | 0.652 | 1.94 | 0.701 | 1.31 | 0.196 | 1.15
CC(C)C[C@H]1NC(=O)CNC(=O)[C@@]23C(=O)N[C@@H](Cc4ccccc4)C2[C@H](C)[C@@]2(C)O[C@H]2C3/C=C/C/C=C\CNC1=O (stereo not given in full) | 0.591 | -0.0443 (inactive) | -0.0984 | -0.133 | 0.392 | 0.677 | 0.248 | 0.258 | 0.599 | 0.0947
O=C1NC(=O)C2C1C=CC(C(O)C1CCCCC1)N2Nc1ccccn1 (stereo not given) | 0.516 | 0.468 (inactive) | 0.0351 | -0.0422 | 0.827 | 1.36 | -0.636 | 0.233 | 0.342 | 0.898
C=CC[C@H](O)c1ccc(O)c(F)c1 | -0.394 | 0.404 (inactive) | -0.849 | -0.157 | 0.828 | -0.268 | -0.0732 | -1.45 | -2.24 | -1.09
COc1cc(Cc2cc3c(c(-c4ccccc4)n2)[Si](C(C)C)(C(C)C)OC3)cc(OC)c1OC | -1.25 | 0.23 (inactive) | -0.0682 | -0.0028 | 0.153 | -0.317 | -0.27 | -1.26 | 0.296 | -0.264
CC1(C)OB(/C=C\CC(OC(=O)c2ccncc2)c2ccccc2)OC1(C)C (stereo not given) | 0.152 | 0.142 (inactive) | -0.0345 | -0.0464 | 0.918 | 0.677 | 0.953 | 0.426 | 0.381 | -0.305
CCCC[C@@H](O)C1=C(C)Cn2c(=O)n(-c3ccccc3)c(=O)n2[C@H]1CO | 0.138 | -0.301 (inactive) | -0.0647 | -0.219 | -0.313 | 0.332 | -0.0242 | -0.92 | 0.24 | -0.827
CCN1C(=O)C2CC(=O)C3C(CN(S(=O)(=O)c4ccc(C)cc4)C3c3ccc(C)cc3)C2C1=O (stereo not given) | 0.449 | 0.37 (inactive) | 0.0282 | -0.108 | 0.75 | 2.05 | 1.11 | 0.768 | -0.99 | 0.99
[N-]=[N+]=Nc1ccccc1C[C@@]1(C(=O)NCC(O)CO)N=C(c2ccc(OCCCO)cc2)O[C@@H]1c1ccccc1N=[N+]=[N-] (stereo not given in full) | 0.874 | -0.213 (inactive) | 0.204 | 0.0124 | 0.78 | 2.25 | 1.26 | 1.12 | -0.802 | 0.902
CCCCC=C[C@@H](NC(=O)C(C)(C)C)c1ccccc1 | 0.743 | -0.424 (inactive) | 0.259 | -0.0769 | 0.509 | -0.0783 | 0.983 | 1.09 | -0.264 | 1.04
O=C1C[C@@](C(=O)NCC(F)(F)F)(c2ccc([N+](=O)[O-])cc2)[C@@H](c2ccc(CO)cc2I)N1CC12CC3CC(CC(C3)C1)C2 | 0.506 | 0.0839 (inactive) | -0.056 | -0.13 | 0.517 | 1.48 | 1.15 | 1.29 | -0.0117 | 1.12
COc1ccc(CCNC(=O)[C@@]2(c3ccc([N+](=O)[O-])cc3)CC(=O)N(C3CCCCC3)[C@@H]2c2ccc(CO)cc2I)cc1 | -0.127 | 0.931 (inactive) | 0.0293 | 0.0254 | 0.364 | 1.52 | 0.89 | 0.962 | 0.252 | 0.754
C[C@]1(C(=O)NCC(F)(F)F)c2ccccc2C(=O)N(Cc2cc(C(F)(F)F)cc(C(F)(F)F)c2)[C@H]1c1ccc(CO)cc1 | 0.154 | 0.196 (inactive) | -0.154 | -0.0226 | 0.306 | 1.11 | 0.108 | 0.1 | -0.404 | -0.522
CC(C)(C)OC(=O)CC[C@@]1(C(N)=O)N=C(c2ccc(OCCCO)cc2)O[C@@H]1c1ccccc1CN=[N+]=[N-] | 0.818 | -0.0657 (inactive) | 0.651 | 0.27 | 0.876 | 3.13 | 1.12 | 0.914 | 0.312 | 0.933
CCCCN1CC=CC23O[C@@H]4/C=C\CCC(C)OC(=O)C4[C@H]2C(=O)N(CCO)[C@@H]3C1=O (stereo not given in full) | 0.197 | 2.55 (inactive) | -0.0745 | -0.101 | 0.97 | 2.47 | 1.49 | 0.852 | -0.789 | -0.833
COC(=O)[C@@]1(Cc2ccc(F)cc2)[C@@H]2C(=CC(=O)[C@H]2CC(=O)C(=O)N2CCCC2)CN1C(=O)c1ccccc1 | 1.02 | -0.131 (inactive) | 1.24 | 0.845 | 0.65 | 3.14 | 0.805 | 1.22 | 0.484 | 0.455
CCCCC(=C=CC[C@H](O)c1cccc(OCCO)c1)C[C@H](O)c1cc(Cl)cc(Cl)c1O | 0.436 | 0.41 (inactive) | -0.0288 | -0.143 | 0.465 | 0.686 | -0.151 | 1.03 | 0.0963 | 1.04
C=CC[C@H](OC(=O)Nc1ccc(SC)cc1)c1ccc(O)c(F)c1 | 0.333 | 0.514 (inactive) | -0.246 | -0.168 | 0.577 | 0.596 | -0.172 | -1.28 | -0.174 | -0.873
COc1ccc(NN2C(C(O)c3ccc(F)cc3)C=CC3C(=O)N(C4CCCCC4)C(=O)C32)cc1 (stereo not given) | 0.861 | -0.0189 (inactive) | 0.183 | -0.0161 | 0.649 | 1.39 | 0.0892 | 1.29 | -0.0299 | 1.13
C=C[C@H](OC)[C@@H](O)c1ccc(OC)c(O)c1 | 0.985 | -0.272 (inactive) | -0.557 | -0.19 | 0.145 | -0.651 | -0.0037 | -2.47 | -1.01 | -1.9
COC(=O)C1(CC(C)C)C=C2C(=C(C)C(=O)C2C)CN1 (stereo not given) | -0.293 | 1.64 (inactive) | 0.786 | 0.175 | 0.754 | 1.63 | 0.311 | -0.0177 | 0.0633 | -0.667
COCCOC(=O)N1C(=O)[C@@]2(c3cc(C#CCNC(N)=O)ccc31)[C@H](c1ccc(O)cc1)N1[C@H](c3ccccc3)[C@H](c3ccccc3)OC(=O)[C@H]1[C@@H]2C(=O)N1CCc2cc(OC)c(OC)cc2C1 | 0.397 | 0.443 (inactive) | 0.0962 | -0.0928 | 0.414 | 0.781 | -0.0347 | 1.21 | 0.431 | 0.764
COC(=O)[C@@]1(Cc2ccccc2)[C@H]2c3cc(C(=O)N(C)C)n(Cc4ccc(Cl)c(C(F)(F)F)c4)c3C[C@H]2CN1C(=O)c1ccccc1 | 0.811 | -0.215 (inactive) | 0.745 | 0.445 | 0.668 | 1.9 | 0.402 | 1.2 | -0.123 | 0.95
COc1ccc([Si](C)(C)[C@H]2[C@H](CCO)O[C@@]3(C(=O)N(Cc4ccccc4)c4ccc(NC(=O)[C@H](C)O)cc43)[C@@H]2C)cc1 | 0.639 | 0.393 (inactive) | 0.372 | -0.0274 | 0.48 | 2.28 | -0.298 | 0.463 | 0.0883 | 0.473
COc1ccc(C(O)C2C=CC3C(=O)N(C)C(=O)C3N2Nc2ccccc2)cc1 (stereo not given) | 0.986 | 0.195 (inactive) | 0.344 | 0.0753 | 0.376 | 2.87 | 0.388 | 1.28 | -0.224 | 1.17
CCCC1(C(=O)OC)C=C2C(=C(C(C)C)C(=O)C2C)CN1 (stereo not given) | 0.844 | 0.382 (inactive) | -0.0288 | 0.0788 | 0.0703 | 0.614 | 0.976 | -1.36 | -0.454 | -0.981
CC(C)N1C(=O)[C@@]2(Cc3ccccc31)c1ccccc1C(=O)N(Cc1ccccc1C(F)(F)F)[C@H]2c1ccc(CO)cc1 | -0.832 | 0.795 (inactive) | -0.374 | 0.0015 | 0.754 | -0.011 | 0.739 | 1.01 | 1.14 | 1.1
